# Laboratory results as given in ChEMBL document CHEMBL4513216, “Probing the Open Global Health Chemical Diversity Library for Multistage-Active Starting Points for Next-Generation Antimalarials” (ACS Infect Dis, 2020).
# Screen size: about 69,000 compounds; about 8,600 (12%) showed an effect of 50% or more. What follows is part of a selection rich in strong results, with near analogues and random picks from the rest.
# Tested on: Plasmodium berghei
# Experiment: Screen against P. berghei liver stage (PbLuc), transformed with Luciferase, at 10uM
# Assay type: functional, HepG2
# Settings: tested at 10 uM
row,SMILES,INHIBITION [%]
1,N#Cc1ccc(Nc2nc3c(s2)C(=O)CN(CC2CC2)C3)cc1,-15.2
2,CC(C)CN1CC(C(=O)NCCNc2ncccn2)CC1=O (stereo unspecified),21.6
3,O=C(c1cc2c(Cl)cccc2[nH]1)N1CCN(CCc2ccccn2)CC1,56.3
4,Cc1cc(C)n(CCC2CC(=O)Nc3cc4[nH]ncc4cc32)n1 (stereo unspecified),0.991
5,c1cncc(COCc2cncc3c2CCN(Cc2ccoc2)C3)c1,54.8
6,CCCc1nc(C)cc(N2CCC3(CCC(=O)N(CC(N)=O)C3)CC2)n1,-42.1
7,COCC(=O)NCc1cc(=O)n2c(n1)CN(Cc1ccsc1)CCC2,41.5
8,CCc1nc(CN(C(C)=O)C2CCN(CCc3ccccn3)C2)no1 (stereo unspecified),29.7
9,CC(C)COCC(NC(=O)c1ccncc1)c1ccco1 (stereo unspecified),28.8
10,Cc1cnn(CCNCC(O)c2ccc(F)c(F)c2)c1 (stereo unspecified),7.21
11,CCC(O)CN1CCN(C(=O)CCc2c(C)noc2Cl)CC1 (stereo unspecified),25.1
12,O=C(c1cccnc1)N1CCCC1C1CCN(Cc2ccccc2)CC1 (stereo unspecified),73.6
13,Cc1noc(OCCOc2cccc(C#N)c2)n1,10.7
14,Cc1ccnc(OC[C@]23COC[C@H]2CN(C(=O)Cc2ccsc2)C3)n1,-39.9
15,Cc1ccc(F)cc1S(=O)(=O)NCc1cccc(C(=O)N2CCCC2)c1,-77.1
16,COc1cccnc1NC(=O)COc1ccc(F)cc1F,33.5
17,Cc1csc(CNc2nc3c(s2)c(C)nn3C)n1,8.03
18,COc1cc(N(C)Cc2cc(C(C)(C)C)n[nH]2)ncn1,-45
19,COCCNc1cc(-c2ccccc2CCN)c2cc[nH]c2n1,25.8
20,CNc1cc(N2CCC(O)(CNC(=O)c3ccc(C)nc3)C2)ncn1 (stereo unspecified),12.3
21,CN(C)C(=O)C1CCc2nnc(C(C)(C)C)n21 (stereo unspecified),-7.25
22,c1cc2occc2c(N2CCCC(c3nncn3C3CC3)C2)n1 (stereo unspecified),57.5

row,SMILES,INHIBITION [%]
1,Cc1ccc(CN2C[C@@H]3COC[C@H](C(=O)N4CCCCO4)[C@@H]3C2)o1,14.8
2,Cc1nn(C)c(C)c1OCC(=O)NCc1cccc(CO)c1,-8.92
3,Cc1cc(C)n(CCC(=O)N2CCCC(n3nc(C)nc3C)C2)n1 (stereo unspecified),30.2
4,COCC1CN(CC2CC2)Cc2nccn2C1 (stereo unspecified),35.7
5,COc1ccc(C(=O)N2CCCC2c2noc(C(C)C)n2)nn1 (stereo unspecified),12.255
6,N[C@H]1CN(S(=O)(=O)Cc2ccccc2)C[C@@H]1C1CC1,-28.7
7,c1ccc(-c2nc(CN3CCOC(Cn4cccn4)C3)co2)cc1 (stereo unspecified),22.3
8,CC(C)CNC(=O)c1cc(C2CC2)nc2onc(C3CCNCC3)c12,13.5
9,Cn1ccc(C(=O)N2CCc3[nH]nc(Nc4ccccc4)c3C2)n1,17.04
10,CN1CCOC(c2cncc(CCC(N)=O)n2)C1 (stereo unspecified),-0.232
11,Cc1ccc(-c2nc(CSCCC(=O)NC(N)=O)co2)cc1,89.6
12,COc1ccc(CN2CCCC(N3CCCC3)C2)cc1Cn1cncn1 (stereo unspecified),34.1
13,CCc1noc(CN(CC(=O)N2CCCCC2)c2cccc(C)c2)n1,18
14,O=C(Cn1cccnc1=O)NC(Cc1ccsc1)c1nccs1 (stereo unspecified),29.3
15,CCn1cc(CN2CCCN(C(=O)c3ccoc3)CC2)cn1,41.2
16,COc1ccc(OC)c(C2CCN(C(=O)C3CCN(C(C)C)CC3)C2)c1 (stereo unspecified),53.3
17,CNC(=O)NC(=O)C(C)N1CCCc2cc(OC)ccc2C1 (stereo unspecified),-25.1
18,COCC1CCN(C(=O)c2cn(Cc3ccccc3F)nn2)CC1,14.2
19,CC(=O)N1N=C(COc2ccc(Cl)cc2)OC1c1ccccc1 (stereo unspecified),68.9
20,Cc1ccc(CN2CCc3c(COC(C)C)nn(C)c3C2)s1,22.2
21,CC(C)CN1CCN(C(=O)c2ccncc2F)Cc2cccnc21,-18.4
22,O=C(O)c1cc(C=Cc2cccc3ccccc23)ncn1,8.05

row,SMILES,INHIBITION [%]
1,CC(C)N(CC(N)=O)C(=O)CCC(=O)c1ccc(F)cc1F,23.7
2,CCC[C@H]1CN(c2cncc(C(=O)N(C)C)n2)C[C@@H]1N(C)C,33.7
3,Cc1cccc(CO[C@H]2CO[C@@]3(CCN(S(=O)(=O)N(C)C)C3)C2)n1,55.5
4,Cc1nc(CN2CCCn3cnc(COC(C)C)c3C2)cs1,66
5,CN(C)c1cc2c(nn1)CCN(C(=O)Cc1ccc3c(c1)CCC3)C2,5.8
6,CCOc1ccccc1OC1CCN(C(=O)c2[nH]nc(C)c2Br)CC1,2.97
7,c1cnc(N2CCC3(CCCN(Cc4ccncc4)C3)CC2)nc1,82.3
8,O=C(CC1CCCC1)N1CCC(c2nnc(-c3ccccn3)o2)CC1,-18.1
9,CC(=O)Nc1ncc(S(=O)(=O)Nc2cccc(F)c2)s1,-13
10,Cc1cccc(COc2ccc(NC(=O)C(C)NC(N)=O)c(C)c2)c1 (stereo unspecified),61.3
11,CCCc1ccc(C(C)Nc2ncnc3c2CCNC3)cc1 (stereo unspecified),74.7
12,CCC(=O)N1CCC(Cc2cnc(Nc3cnccn3)cn2)CC1,16.5
13,CC(C)(C)c1cnc(CN2CCC(CO)CC2)o1,39.7
14,Cc1[nH]c(=O)[nH]c(=O)c1CC(=O)N1CCCN(CC2CC2)C(C(C)C)C1 (stereo unspecified),-69.3
15,CN(Cc1cn2ccccc2c1C#N)C1CCCN(c2cccnn2)C1 (stereo unspecified),59.4
16,O=C(O)CN1CCC(C(F)(F)F)CC1,2.4
17,COc1ccc(C(=O)N2CCCCC2c2ccccn2)c(OC)n1 (stereo unspecified),53.2
18,O=C(O)c1ccc(=O)n(CC(c2ccc(F)cc2)N2CCCCCC2)c1 (stereo unspecified),14.65
19,OC[C@@H]1CCCN1c1nccc(-c2c[nH]nc2-c2ccncc2)n1,-15.2
20,Cc1ccc(CN2CCc3nnc(CN4CCCC4=O)n3CC2)o1,3.81
21,Cc1ccoc1C(=O)N1CCn2cc(CN3CCCC3)nc2C1,28.7
22,O=C(O)c1c(-c2ccncc2)ncc2c1CCN(Cc1ccco1)C2,26.5
